In publication PMC11062922 (Nature Chemical Biology, 2023):
Read-outs that look alike come from different tables or passages of the source.

Tests used:
Set-up in all cases: species or system human, MV4-11 + K-562 + COLO205 + SK-N-BE2 + OVCAR-8
CSNK1D = conditions: read-out: apparent Kd, n = 1
CSNK1E = conditions: read-out: apparent Kd, n = 1
MAPK10 = conditions: read-out: apparent Kd, compound concentrations: 100 nM and 1000 nM (sheet 'Samples'), n = 1
MAPK9 = conditions: read-out: apparent Kd, compound concentrations: 100 nM and 1000 nM (sheet 'Samples'), n = 1
NQO2 = conditions: read-out: apparent Kd; compound concentrations: 100 nM and 1000 nM (sheet 'Samples'), CATDS: 0.189684513322773; n = 1
PIK3CD = conditions: read-out: apparent Kd, compound concentrations: 100 nM and 1000 nM (sheet 'Samples'), n = 1
CLK1 = conditions: read-out: apparent Kd, compound concentrations: 100 nM and 1000 nM (sheet 'Samples'), n = 1
CLK4 = conditions: read-out: apparent Kd, compound concentrations: 100 nM and 1000 nM (sheet 'Samples'), n = 1
DYRK1A = conditions: read-out: apparent Kd; compound concentrations: 100 nM and 1000 nM (sheet 'Samples'), CATDS: 0.12917753556196801; n = 1
JAK2 = conditions: read-out: apparent Kd; compound concentrations: 100 nM and 1000 nM (sheet 'Samples'), CATDS: 0.15367863363527601; n = 1
PTK2 = conditions: read-out: apparent Kd; compound concentrations: 100 nM and 1000 nM (sheet 'Samples'), CATDS: 0.76143962131213405; n = 1
RPS6KA1 = conditions: read-out: apparent Kd; compound concentrations: 100 nM and 1000 nM (sheet 'Samples'), CATDS: 9.5788061874141406E-2; n = 1
RPS6KA3 = conditions: read-out: apparent Kd; compound concentrations: 100 nM and 1000 nM (sheet 'Samples'), CATDS: 9.4623993582158103E-2; n = 1
NEK3 = conditions: read-out: apparent Kd; compound concentrations: 100 nM and 1000 nM (sheet 'Samples'), CATDS: 0.168041576676878; n = 1
PIK3CG = conditions: read-out: apparent Kd; compound concentrations: 100 nM and 1000 nM (sheet 'Samples'), CATDS: 0.474922434423799; n = 1
CLK2 = conditions: read-out: apparent Kd; compound concentrations: 100 nM and 1000 nM (sheet 'Samples'), CATDS: 1; n = 1
MAPK14 = conditions: read-out: apparent Kd, n = 1
MAPKAPK2 = conditions: read-out: apparent Kd, n = 1
CSNK1A1 = conditions: read-out: apparent Kd; compound concentrations: 100 nM and 1000 nM (sheet 'Samples'), CATDS: 7.9796856628157303E-2; n = 1
DDR1 = conditions: read-out: apparent Kd; compound concentrations: 100 nM and 1000 nM (sheet 'Samples'), CATDS: 4.0127184299889498E-2; n = 1
GAK = conditions: read-out: apparent Kd; compound concentrations: 100 nM and 1000 nM (sheet 'Samples'), CATDS: 4.3389501889838297E-2; n = 1
MAPK11 = conditions: read-out: apparent Kd; compound concentrations: 100 nM and 1000 nM (sheet 'Samples'), CATDS: 4.3828309846065103E-2; n = 1
MAPK8 = conditions: read-out: apparent Kd; compound concentrations: 100 nM and 1000 nM (sheet 'Samples'), CATDS: 4.3769759721199501E-2; n = 1
NLK = conditions: read-out: apparent Kd; compound concentrations: 100 nM and 1000 nM (sheet 'Samples'), CATDS: 0.178729596227966; n = 1
PIP4K2C = conditions: read-out: apparent Kd; compound concentrations: 100 nM and 1000 nM (sheet 'Samples'), CATDS: 4.0260686940240001E-2; n = 1
RIPK2 = conditions: read-out: apparent Kd; compound concentrations: 100 nM and 1000 nM (sheet 'Samples'), CATDS: 4.98304008841833E-2; n = 1
FER = conditions: read-out: apparent Kd; compound concentrations: 100 nM and 1000 nM (sheet 'Samples'), CATDS: 0.14947425083021301; n = 1
IGF1R = conditions: read-out: apparent Kd; compound concentrations: 100 nM and 1000 nM (sheet 'Samples'), CATDS: 0.12946189122978499; n = 1
INSR = conditions: read-out: apparent Kd; compound concentrations: 100 nM and 1000 nM (sheet 'Samples'), CATDS: 0.154401741124819; n = 1
PLK1 = conditions: read-out: apparent Kd; compound concentrations: 100 nM and 1000 nM (sheet 'Samples'), CATDS: 0.14661258796571799; n = 1
[1] = compound concentrations:100 nM and 1000 nM (sheet 'Samples')

## CCCCc1nn2ncccc2c1-c1ccnc(NC2CC2)n1 [GW684374X]
CSNK1D; compound concentrations: 100 nM and 1000 nM (sheet 'Samples'), CATDS: 0.183460166751924
  potency estimated from few doses: 702 nM
CSNK1E; compound concentrations: 100 nM and 1000 nM (sheet 'Samples'), CATDS: 0.13214440190412699
  potency estimated from few doses: 1590 nM
MAPK10; CATDS: 0.138963906660688
  potency estimated from few doses: 1370 nM
MAPK9; CATDS: 0.12372123914536701
  potency estimated from few doses: 1960 nM
NQO2
  potency estimated from few doses: 655 nM
PIK3CD; CATDS: 0.41134743817449698
  potency estimated from few doses: 178 nM

## CCCNC(=O)c1ccc(Nc2ncc(C(F)(F)F)c(Nc3ccccc3C(C)=O)n2)c(Br)c1 [BI00801818]
CLK1; CATDS: 0.21092266840342
  potency estimated from few doses: 154 nM
CLK4; CATDS: 0.13004922294711499
  potency estimated from few doses: 524 nM
DYRK1A
  potency estimated from few doses: 534 nM
JAK2
  potency estimated from few doses: 330 nM
PTK2
  potency estimated from few doses: 11.3 nM
RPS6KA1
  potency estimated from few doses: 1590 nM
RPS6KA3
  potency estimated from few doses: 1690 nM

## CC(C)C(=O)N[C@@H]1CCN(C(=O)Nc2nc3c(s2)-c2nc(-c4ccccc4Cl)ncc2CC3)C1 [BI00047804]
CLK1; CATDS: 0.240445755473225
  potency estimated from few doses: 416 nM
CLK4; CATDS: 0.26423272520910102
  potency estimated from few doses: 334 nM
NEK3
  potency estimated from few doses: 1310 nM
PIK3CG
  potency estimated from few doses: 115 nM

## FC(F)(F)c1cccc(Nc2nccc(-c3cnn4nc(-c5ccccc5)ccc34)n2)c1 [GW819077X]
CLK2
  potency estimated from few doses: 960 nM

## NC(=O)Cc1ccccc1Oc1nccc(-c2c(-c3ccc(F)cc3)ncn2C2CCNCC2)n1 [SB-264865]
CSNK1D; [1]
  potency estimated from few doses: 1300 nM
CSNK1E; [1]
  potency estimated from few doses: 2030 nM
MAPK14; [1]
  potency estimated from few doses: 418 nM
MAPKAPK2; [1]
  potency estimated from few doses: 503 nM

## CN1CCC(n2cnc(-c3ccc(F)cc3)c2-c2ccnc(NCCO)n2)CC1 [SB-226879]
CSNK1A1
  potency estimated from few doses: 91.2 nM
CSNK1D; compound concentrations: 100 nM and 1000 nM (sheet 'Samples'), CATDS: 0.29962108595450698
  potency estimated from few doses: 6.97 nM
CSNK1E; compound concentrations: 100 nM and 1000 nM (sheet 'Samples'), CATDS: 0.149531361707545
  potency estimated from few doses: 21.2 nM
DDR1
  potency estimated from few doses: 2140 nM
GAK
  potency estimated from few doses: 1240 nM
MAPK10; CATDS: 7.1886071403025706E-2
  potency estimated from few doses: 126 nM
MAPK11
  potency estimated from few doses: 1170 nM
MAPK14; compound concentrations: 100 nM and 1000 nM (sheet 'Samples'), CATDS: 0.120722189423433
  potency estimated from few doses: 32.5 nM
MAPK8
  potency estimated from few doses: 1180 nM
MAPK9; CATDS: 6.64061265651648E-2
  potency estimated from few doses: 166 nM
MAPKAPK2; compound concentrations: 100 nM and 1000 nM (sheet 'Samples'), CATDS: 0.113562081493031
  potency estimated from few doses: 37.1 nM
NLK
  potency estimated from few doses: 15.4 nM
PIK3CD; CATDS: 8.1619991171871006E-2
  potency estimated from few doses: 85.3 nM
PIP4K2C
  potency estimated from few doses: 2090 nM
RIPK2
  potency estimated from few doses: 572 nM

## CNC(=O)c1ncccc1Nc1nc(Nc2cc3c(cc2OC)CCCN3C(=O)CN(C)C)nc2[nH]ccc12 [GSK2220400A]
CLK1; CATDS: 0.27992821641946602
  potency estimated from few doses: 321 nM
CLK4; CATDS: 0.21204627821104199
  potency estimated from few doses: 504 nM
FER
  potency estimated from few doses: 1020 nM
IGF1R
  potency estimated from few doses: 1500 nM
INSR
  potency estimated from few doses: 949 nM
PLK1
  potency estimated from few doses: 1070 nM
